A short description of this test: beta-lactam sensitization of Mtb H37Rv, H37Rv (AID 434955).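 Further: growth measured after seven days incubation then overnight dye step; 0% = bacteria only wells and 100% = bacteria with antibiotic.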 The following applies: M. tuberculosis H37Rv growth with meropenem, percent inhibition, at 25 µM.
[1] abbreviates: measured here: primary screen without meropenem.

Screen size: about 330,000 compounds; about 880 (0.27%) were called active. Another 1% or so got no clear call; they are omitted. How the calls were made is not given here. Not all results are given here.

As for `CSc1ccc(CN2C(=O)NC3(CCCCCC3)C2=O)cc1`, the inhibition (as a rule, the change of the read-out against control, counted positive when it falls) (stronger effect = higher value) is 19.2% (inactive) and the inhibition under setting [1] stood at 5.94%.
`CCN(CC)CCNCC(=O)Nc1ccc(Oc2ccccc2)cc1`: the inhibition (stronger effect = higher value) is -3.27% (inactive) and the inhibition under setting [1] was found to be 3.64%.
On the same counts, the results for `COc1ccc(N2CCN(C(=O)CCNC(=O)c3ccc(Br)cc3)CC2)cc1` are -10.2% (inactive) and -3.75%.
Regarding `O=C(NCc1ccccc1)C(c1ccco1)N(C(=O)c1csnn1)c1ccccc1F` (stereo not given), the inhibition (stronger effect = higher value) was -3.66% (inactive) and the inhibition under setting [1] was -4.47%.
On the same counts, the results for `COc1ccccc1CN1CC(C(=O)NCCc2cn[nH]c2)CCC1=O` (stereo not given) are -1.38% (inactive) and 3.44%.
On to `CC1=NCCN1S(=O)(=O)c1ccc(Br)c(C)c1`, for which the inhibition was 5.04% (inactive) (stronger effect = higher value) and 10.8% under setting [1].
On the same counts, the results for `Cn1c(SCC(=O)N2CCOCC2)nnc1-c1ccc(NC(=O)c2ccccc2F)cc1` are -1.25% (inactive) and -0.23%.
On to `Cc1ccc(S(=O)(=O)N(C)CC(=O)OCC(=O)N2CC(=O)Nc3ccccc32)cc1`, for which the inhibition (stronger effect = higher value) was -3.86% (inactive) and the inhibition under setting [1] is -0.77%.
The matching figures for `Cc1csc(Nc2ccc(Cl)cc2)[n+]1-c1ccc(Cl)cc1`: 5.09% (inactive) and -4.07%.
On the same counts, the results for `C=CCC(NCc1ccco1)c1ccc(OC)cc1` (stereo not given) are -0.53% (inactive) and -3.95%.
On the same counts, the results for `CCCc1ccc(-c2c(C)sc(NC(=O)c3ccnn3C)c2C#N)cc1` are 15.9% (inactive) and -4.16%.
With `N#Cc1ccc(OCCN2C(=O)NC3(CCSC3)C2=O)cc1` (stereo not given), the inhibition was -7.2% (inactive) (stronger effect = higher value) and -8.16% under setting [1].
On the same counts, the results for `CN(C)CCn1c2c(c(SCC(=O)Nc3ccccc3C(F)(F)F)nc1=O)CCCC2` are -6.06% (inactive) and -5.4%.
On the same counts, the results for `O=C(NCCc1ccccc1)C1CCC(Cn2c(=O)c3ccccc3n(Cc3cccnc3)c2=O)CC1` (stereo not given) are 19.4% (inactive) and 2.41%.
The matching figures for `O=S(=O)(NCC1CC1)c1ccc(F)c(Cl)c1`: -3.45% (inactive) and 1.07%.
In the case of `O=C(Nc1ccccc1Cl)/C(Cl)=C(\Cl)S(=O)c1ccccc1` (stereo not given), the inhibition reads like this: (stronger effect = higher value) 100% (inactive); under setting [1], 100%.
On the same counts, the results for `O=C(Oc1c(-c2ccco2)oc2ccccc2c1=O)c1cccnc1` are 92.5% (inactive) and 91.2%.
Regarding `Cc1ccc(OCC(=O)Oc2ccccc2[N+](=O)[O-])cc1`, the inhibition runs as follows: (stronger effect = higher value) -3.48% (inactive); under setting [1], -11.4%.
Consider `O=C1NC2(CCCCC2)N=C1c1ccccc1`, for which the inhibition is -10.1% (inactive) (stronger effect = higher value) and -2.99% under setting [1].
On the same counts, the results for `Cc1cc(NC(=O)c2ccccc2C)no1` are -1.93% (inactive) and 3.81%.
On the same counts, the results for `Cc1n[nH]c(=O)c2c(NC(=O)CSc3cc(Cl)ccc3Cl)oc(C)c12` are -5.41% (inactive) and -1.99%.
On the same counts, the results for `CC(C)C(=O)Nc1nnc(SCC(=O)N2C(C)CCCC2C)s1` (stereo not given) are 0.21% (inactive) and 10.7%.
As to `Cc1ccc2c(c1)-c1c(ssc1=S)C(C)(C)N2C(=O)CN1C(=O)c2ccccc2C1=O`, the inhibition (stronger effect = higher value) was -4.41% (inactive) and the inhibition under setting [1] was -1.91%.
With `CC1Sc2ccc(C(=O)NCc3ccccc3Cl)cc2NC1=O` (stereo not given), the inhibition was 6.05% (inactive) (stronger effect = higher value) and 2.96% under setting [1].
On the same counts, the results for `COc1cc(C2C(C(=O)OCCC#N)=C(C)NC3=C2S(=O)(=O)c2ccccc23)cc(OC)c1OC` (stereo not given) are 4.16% (inactive) and 1.07%.
On the same counts, the results for `COc1ccc(-c2cc(=O)oc3cc(OC(C)C(=O)Nc4ccc(CN5CCOCC5)cc4)ccc23)cc1` (stereo not given) are 98.4% (inactive) and 96.8%.
On to `CC(Sc1nnc2c(n1)C1CCC2(C)C1(C)C)C(=O)Nc1ccccc1` (stereo not given), for which the inhibition is, setting by setting: (stronger effect = higher value) -4.99% (inactive); under setting [1], -6.12%.
For the molecule `Nn1c(SCC(=O)Nc2ccc3c(c2)CCC3)nnc1C1CC1`, the inhibition was -4.28% (inactive) (stronger effect = higher value) and -7.87% under setting [1].
Regarding `C/C=C(\C)C(=O)NCCN1C2=NC[C@H](Cc3ccc(O)cc3)N2C[C@@H]1Cc1ccc(OC)cc1`, the inhibition (stronger effect = higher value) was -14.9% (inactive) and the inhibition under setting [1] is -6%.
Regarding `CSCCC(Nc1ccc(S(=O)(=O)N2CCOCC2)cc1[N+](=O)[O-])C(=O)OCC(=O)N(C(C)C)C(C)C` (stereo not given), the inhibition is 3.64% (inactive) (stronger effect = higher value) and 2.01% under setting [1].
Consider `CCCCC(C(=O)NC(C)(C)C)N(Cc1ccccc1)C(=O)c1snc(C(N)=O)c1N` (stereo not given), for which the inhibition (stronger effect = higher value) was -2.34% (inactive) and the inhibition under setting [1] came to 4.81%.
The matching figures for `Fc1ccc2c(c1)C(c1cccnc1)=NNC(c1cccs1)=N2`: 31% (inactive) and 4.96%.
Take `Cc1ccc(-c2csc(NC(=O)C3=COCCO3)n2)cc1C`: the inhibition is, setting by setting: (stronger effect = higher value) 92.7% (inactive); under setting [1], 99.3%.
For the molecule `CN(CC(=O)Nc1ccc(S(=O)(=O)N2CCCC2)cc1)Cc1ccc(Cl)c(Cl)c1`, the inhibition runs as follows: (stronger effect = higher value) 1.99% (inactive); under setting [1], 0.57%.
Consider `C=C(C)c1cccc(C(C)(C)NC(=O)N2CCN(c3ncccn3)CC2)c1`, for which the inhibition (stronger effect = higher value) is -9.15% (inactive) and the inhibition under setting [1] was -8.65%.
The matching figures for `O=C1C=C(c2ccnc3cc(Cl)ccc23)C[C@@H](c2ccc3c(c2)OCO3)C1`: 52.4% (inactive) and 50.9%.
On to `CCc1ccc(/C=N/NC(=O)c2ccc(OC3CCCC3)cc2)s1`, for which the inhibition runs as follows: (stronger effect = higher value) 2.88% (inactive); under setting [1], 3.87%.
The matching figures for `Cc1ccc(-n2cc(CN(C)Cc3nccn3C)c(-c3cccc(C)c3)n2)cc1`: 98.9% (inactive) and 99.4%.
On to `O=C(NC(=S)N1CCN(Cc2ccccc2)CC1)c1ccccc1`, for which the inhibition reads like this: (stronger effect = higher value) 36.8% (inactive); under setting [1], -3.71%.
On the same counts, the results for `CC(OC(=O)CN1C(=O)C2CCCCC2C1=O)C(=O)Nc1ncc(Cl)cc1Cl` (stereo not given) are -4.66% (inactive) and 4.44%.

(Values after PubChem BioAssay AID434955 (Southern Research Specialized Biocontainment Screening …, 2010).)
